Compound activity (PubChem)
RPL19A-GFP yeast: alters RPL19A-GFP fluorescence in TOR pathway yeast screen | S. cerevisiae RPL19A-GFP strain, flow cytometry, 3 h; active compounds read low | percent response vs DMSO, % at 10 µM | 330,000 compounds, 0.3% hits | AID 2025;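 active = percent response vs DMSO below 50%; inconclusive = fewer than 70 events counted for the yeast strain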;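 note: median channel GFP fluorescence of the barcoded RPL19A-GFP strain; ratio of sample median GFP to plate DMSO average so 100% = DMSO; lower means less RPL19A-GFP as with rapamycin TOR inhibition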
CIT2-GFP yeast: alters CIT2-GFP fluorescence in TOR pathway yeast screen; GFP response vs DMSO, % at 10 µM; 320,000 compounds, 0.065% hits; S. cerevisiae CIT2-GFP strain, flow cytometry, 3 h; 100 means same as DMSO wells;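 active = GFP response relative to DMSO above a set limit, near the screen mean plus 3 SD, cut at about 150% in these data; inconclusive = Fewer than 70 cells measured for a yeast strain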;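 note: ratio of well median GFP fluorescence to mean of DMSO wells on the plate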
MEP2-GFP yeast: alters MEP2-GFP fluorescence in TOR pathway yeast screen. S. cerevisiae MEP2-GFP strain, flow cytometry GFP, 3 h; 100% = DMSO control level. GFP response vs DMSO, % at 10 µM. 330,000 compounds, 0.51% hits;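 active = GFP response versus DMSO above a set limit, roughly screen mean plus 3 SD, cut at about 180% in these data; inconclusive = fewer than 70 cells counted for a yeast strain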;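 note: median GFP fluorescence of the barcode-gated MEP2-GFP cells per well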
LAP4-GFP MLPCN: modulators of TOR pathway LAP4-GFP in S. cerevisiae | 320,000 compounds, 0.34% hits | AID 2023 | GFP response vs DMSO, % at 10 µM | S. cerevisiae LAP4-GFP multiplex, flow cytometry GFP, 3 h; median GFP as percent of DMSO wells;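 active = GFP response vs DMSO above a set limit, about the screen mean plus 3 SD, cut at about 150% in these data; inconclusive = under 70 cell events counted for the yeast strain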
AGP1-GFP MLPCN: alters AGP1-GFP fluorescence in TOR pathway yeast screen; GFP response vs DMSO, % at 10 µM; 320,000 compounds, 0.02% hits; AID 2066; S. cerevisiae AGP1-GFP multiplex flow cytometry, 3 h; GFP as percent of DMSO wells;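 active = GFP response relative to DMSO above a set limit, near screen average plus 3 SD, cut at about 150% in these data; inconclusive = fewer than 70 cells counted for the yeast strain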;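 note: median GFP channel fluorescence of the gated AGP1 strain per well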
An asterisk follows results filed as active; ? = inconclusive; nt = not tested or not shown; + = active, no number; [ ] = another dose, or the depositor's remark. A selection: hits, their analogues and other compounds. The true share with any hit is near 0.89%.

SMILES	RPL19A-GFP yeast	CIT2-GFP yeast	MEP2-GFP yeast	LAP4-GFP MLPCN	AGP1-GFP MLPCN
COc1ccc(C(C)=O)cc1COC(=O)CCNS(=O)(=O)c1ccc(C)cc1	89	83	100	100	96
CCN1/C(=C/C=C/c2oc3ccc4ccccc4c3[n+]2CC)Oc2ccc3ccccc3c21	392	+[may fluoresce green]	+[may fluoresce green]	+[may fluoresce green]	nt
COC(=O)c1cccc(-n2c(CCC(=O)O)ccc2-c2cccs2)c1	95	84	95	157*	99
COc1ccc(C2CN=NC23CCc2ccccc2C3=O)cc1 (stereo not given)	101	94	102	117	106
O=[n+]1c2c(n([O-])c3cc(F)c(N4CCCC4)cc31)CCCC2	34*[may fluoresce violet]	?	229*[may fluoresce violet]	89	?
O=S(=O)(O)c1cccc2c(N=Nc3ccc(O)c4ncccc34)cccc12	103	105	105	92	101
CCc1ccc(NC(=O)c2[nH]c(C)c(C(C)=O)c2C)cc1	102	98	100	103	97
Cc1ccc(-c2cc(C(=O)NCC3CCCO3)c3ccccc3n2)cc1C (stereo not given)	43*[may fluoresce violet]	?	259*[may fluoresce violet]	87	16
C=CCc1c(O)c(CC)cc2c(C)cc(=O)oc12	45*[may fluoresce violet]	?	251*[may fluoresce violet]	93	?
CCOCCc1nnc(NC(=O)Cc2ccc(Br)cc2)s1	98	101	100	97	101
COc1cc(OC)c(/C=C2\C(=O)Nc3ccccc32)c(OC)c1	100	68	102	141	78
Cc1ccc(OCC(=O)NCCCNC(=O)c2ccccn2)cc1	107	103	111	102	95
Cc1ccc(-c2cc(C(=O)Nc3ccccn3)c3ccccc3n2)o1	17*[may fluoresce violet]	?	140	86	?
COc1ccc(-c2cc(C)no2)cc1S(=O)(=O)Nc1cccc(CN2CCCC2)c1	101	93	100	92	100
O=C1CSC(=NC2CCCCC2)N1	94	90	102	114	105
O=[N+]([O-])/C=C/c1cn(Cc2ccccc2)c2ccccc12	89	93	101	178*	94
CCOC(=O)C1=C(Cc2ccc(Cl)cc2)C(=O)c2ccccc2C1=O	94	81	106	190*	67
N=c1c(C(=O)NCc2ccccc2)cc2c(=O)n3ccccc3nc2n1CCCN1CCOCC1	14*[may fluoresce violet]	?	231*[may fluoresce violet]	73	?
CC(=O)N=c1c(C#N)cc2c(=O)n3ccccc3nc2n1CCCOC(C)C	93	112	86	110	114
Cc1ccc(OCC(=O)Nc2ccc(S(=O)(=O)N3CCN(C)CC3)cc2)cc1	98	94	105	105	99
Cc1ccc(NS(=O)(=O)c2ccc(-n3cccn3)cc2)cc1F	14*[may fluoresce violet]	?	146	76	?
CC1CN(c2nc(-c3ccc(Br)cc3)nnc2-c2ccccc2)CC(C)N1 (stereo not given)	29*[may fluoresce violet]	?	496*[may fluoresce violet]	113	nt
Cc1cc(N2CCN(C)CC2)nc(=S)[nH]1	100	nt	106	96	103
Cc1cc(Nc2cccc(F)c2)nc(NCc2ccccc2)n1	108	90	100	83	92
Cc1ccc(NC(=O)NC2=N/C(=C(/C#N)C(=O)N3CCCC3)c3ccccc32)cc1	21*[may fluoresce violet]	?	237*[may fluoresce violet]	103	?
SMILES	RPL19A-GFP yeast	CIT2-GFP yeast	MEP2-GFP yeast	LAP4-GFP MLPCN	AGP1-GFP MLPCN
CC(=O)Nc1ccc(NC(=O)C2c3ccccc3Oc3ccccc32)cc1	97	98	97	96	93
O=C(CSc1cn[nH]n1)Nc1ccc(Cl)cc1Cl	52	?	239*[may fluoresce violet]	76	?
Cc1[nH]c2ccccc2c1/C=N/NC(=O)c1cc(-c2ccccc2)n[nH]1	46*[may fluoresce violet]	?	174	77	?
Cc1cc(C)c2c(N=NN3CCCCC3)[nH]nc2n1	98	169*	109	110	117
CCN(CC)N=Nc1[nH]nc2nc(C)cc(C)c12	106	157*	152	138	133
CCOc1c(Br)ccc2c1sc1nc[nH]c(=O)c12	nt	105	183*	105	27
Cc1ccc2nc(NC(=O)COC(=O)CSc3nc(C)cc(C)n3)sc2c1	99	98	107	105	111
Clc1ccc(-c2nnc(-c3ccccc3)c(N3CCSCC3)n2)cc1	98	107	96	96	95
CC(=O)c1c(C(C)=O)c(C)n(Cc2ccc(Cl)cc2)c1C	99	97	100	102	104
O=C(c1cc2c(s1)-c1ccccc1S(=O)(=O)C2)N1CCCC1	100	108	99	109	109
COc1cc(NS(=O)(=O)c2ccc(C)cc2C)cc(OC)c1OC	48*[may fluoresce violet]	?	484*[may fluoresce violet]	89	?
CC1CCCCN1Cc1nc2c(c(=O)n(C)c(=O)n2C)n1CCCc1ccccc1 (stereo not given)	106	105	98	94	101
CCOc1ccccc1NS(=O)(=O)c1ccc(Br)s1	94	96	93	100	88
O=C(Nc1nc2c(s1)CN(Cc1ccccc1)CC2)c1cccc(S(=O)(=O)N2CCc3ccccc32)c1	20*[may fluoresce violet]	?	?	?	?
Cn1c2ccc(F)cc2c2nc3ccccc3nc21	100	104	103	77	95
Cc1ccc(NC(=S)N/N=C/c2c(C)[nH]c3ccccc23)cc1	67	120	96	184*	64
Nc1nc(-c2ccccc2)c(C(=O)Nc2ccccc2)s1	16*[may fluoresce violet]	?	?	133	?
COc1cccc2c1Oc1ncccc1N(C(=O)CCC(=O)NCc1ccc(C)cc1)C2	93	91	92	94	100
COC(=O)c1ccc(CSc2nc3ccccc3c(=O)n2C)o1	86	94	87	84	89
Cc1cc(NC(=O)C(C)Oc2ccc(Cl)cc2Cl)n(-c2ccccc2)n1 (stereo not given)	38*[may fluoresce violet]	?	167	85	?
Cc1[nH]c2ccccc2c1CN1CCC(CO)(Cc2ccccc2)CC1	42*[may fluoresce violet]	?	133	68	14
Cn1c(C(=O)NCCN2CCOCC2)cc2c(=O)n3ccccc3nc21	46*[may fluoresce violet]	?	263*[may fluoresce violet]	68	?
CC(=O)c1cc2c(cc1NC(=O)CSc1nc3ccccc3[nH]1)OCO2	103	98	104	97	104
Cn1c(=O)c(C(=O)NCCc2ccc(Cl)cc2)c(O)c2ccccc21	52	?	202*[may fluoresce violet]	91	43
COc1ccccc1NC(=O)CCCCCN1C(=O)c2cccc([N+](=O)[O-])c2C1=O	103	104	110	95	99
COc1ccccc1NC(=O)c1nc[nH]c1C(=O)Nc1ccccc1OC	42*[may fluoresce violet]	?	558*[may fluoresce violet]	118	nt
Cc1ccc(-n2c(C)cc(C(=O)COC(=O)c3ccc[nH]c3=O)c2C)cc1C	58	81	86	150	85
